# Compound activity as filed in PubChem.
# FGF22 binding – binders of human FGF22 protein, primary screen, FGF22 synaptogenesis inhibitor project, biophysical, thermal shift, single point; recombinant FGF22 thermal shift, SYPRO orange fluorescence; percent of sucrose octasulfate shift, DMSO zero; activity (Tm shift, normalised), % at 9.99 µM; AID 651658, 2012; 340,000 tested, 1.5% active;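 active = mean Tm shift, scaled 0 neutral to 100 positive control, at about 1.3% or above, every replicate too, limit read from the data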
# Target sequence (Q9HCT0 whole entry, looked up): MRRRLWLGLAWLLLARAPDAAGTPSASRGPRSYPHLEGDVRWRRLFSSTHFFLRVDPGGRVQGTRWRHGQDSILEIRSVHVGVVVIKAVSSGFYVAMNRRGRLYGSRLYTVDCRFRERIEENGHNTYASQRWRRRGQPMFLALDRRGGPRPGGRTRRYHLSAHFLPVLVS
# DENV2 CPE rescue – inhibitors of DENV2 cytopathic effect, primary screen, cell-based, plate reader, single concentration; CPE inhibition, % at 9.99 µM; DENV2-infected cells, cytopathic effect rescue; 350,000 tested, 1.7% active; in the data active = CPE inhibition above about 20%, passing the limit was not always enough; tested in BHK-21 cells;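 also: 0% = median of neutral control wells and 100% = median of positive control wells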
# ERAP1 HTS inh – human ERAP1 aminopeptidase inhibitors, primary screen, biochemical, single point, plate reader; recombinant ERAP1, Leu-AMC fluorescence, 60 min; 340,000 tested, 0.15% active; inhibition, % at 10.7 µM; Endoplasmic reticulum aminopeptidase 1 (Homo sapiens), Q9NZ08;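 active = mean replicate inhibition of at least 30%, or all replicates individually reaching that 30% level; inactive = mean below 30% and not every replicate reaching it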;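 also: 0% = neutral control wells and 100% = L-leucinethiol positive control wells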
# MLL AF4-AF9 inh – inhibitors of AF4 peptide binding to AF9, primary screen, biochemical, AlphaScreen, biotin-AF4 peptide, FLAG-AF9, single point; AID 651704, 2012; Protein AF-9 (Homo sapiens), P42568; inhibition, % at 10 µM; 350,000 tested, 0.47% active;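 active = every replicate reaching a set inhibition limit, whatever the replicate mean, cut at about 25% in these data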;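 also: 0% = plate neutral control median and 100% = total signal loss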
# RAD52 anneal inh – RAD52 DNA annealing inhibitors, primary screen, biochemical, FRET, single point, set 2. DNA repair protein RAD52 homolog (Homo sapiens), P43351. recombinant RAD52 DNA annealing, FRET fluorescence. inhibition, % at 18.7 µM. 360,000 tested, 0.46% active. AID 651710, 2012;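 active = every replicate showing at least 50% inhibition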
# Target sequence (P43351 whole entry, looked up): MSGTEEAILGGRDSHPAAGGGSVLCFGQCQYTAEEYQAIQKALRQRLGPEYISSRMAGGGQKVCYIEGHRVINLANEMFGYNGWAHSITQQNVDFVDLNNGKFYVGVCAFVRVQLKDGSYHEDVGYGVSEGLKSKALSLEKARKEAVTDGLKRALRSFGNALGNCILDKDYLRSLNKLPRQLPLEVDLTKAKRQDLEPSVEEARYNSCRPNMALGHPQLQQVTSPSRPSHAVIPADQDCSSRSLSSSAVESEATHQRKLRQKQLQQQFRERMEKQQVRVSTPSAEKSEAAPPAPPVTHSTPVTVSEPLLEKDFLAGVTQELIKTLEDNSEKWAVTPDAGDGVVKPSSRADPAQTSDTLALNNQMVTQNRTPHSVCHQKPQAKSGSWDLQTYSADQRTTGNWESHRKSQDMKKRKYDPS
# * = called active by the depositor; ? = inconclusive; . = no result given. Shown are actives, neighbours in structure and some others; about 4% of the full set was active somewhere.
SMILES,FGF22 binding,DENV2 CPE rescue,ERAP1 HTS inh,MLL AF4-AF9 inh,RAD52 anneal inh
Cc1cccc(-c2ccc([C@H]3[C@H]4CN(C(=O)c5ccncc5)CCCCN4[C@H]3CO)cc2)c1,0,22*,2,11,3
Cc1noc(C)c1S(=O)(=O)Nc1ccc2c(c1)C(=O)N([C@H](C)CO)C[C@H](C)[C@@H](CN(C)S(=O)(=O)c1ccccc1)OCCCC[C@H](C)O2,-1,-16,2,1,-31
Cn1ccc(/C=N/N=C2/NC(=O)CS2)n1,0,0,3,1,-4
C[C@H]1CN([C@@H](C)CO)C(=O)c2cc(NC(=O)Cc3cn(C)c4ccccc34)ccc2O[C@H]1CN(C)C,-1,-3,3,5,9
CO[C@@H]1CN(C)C(=O)c2cc(NC(=O)c3ccc4c(c3)OCO4)ccc2OC[C@@H](C)N(CCC(F)(F)F)C[C@H]1C,0,23*,0,-5,7
C[C@@H]1CN([C@H](C)CO)C(=O)Cc2cc(NS(=O)(=O)c3ccccc3)ccc2O[C@H]1CN(C)C(=O)Nc1ccccc1,0,-1,2,-3,-1
N#C[C@H]1[C@H](c2ccccc2C2=CCCCC2)[C@H](CO)N1C(=O)c1cccc(F)c1,0,2,-1,1,10
COc1ccc(S(=O)(=O)N2CCCCN3[C@H](CO)[C@H](c4ccc(C5=CCCC5)cc4)[C@@H]3C2)cc1,-1,141*,.,.,-15
O=[N+]([O-])c1cccc(-c2nc3ccc([N+](=O)[O-])cc3[nH]2)c1,1,3,2,3,-5
COc1cccc(-c2ccc([C@@H]3[C@H]4CN(C(=O)c5ccc(F)cc5)CCCCN4[C@H]3CO)cc2)c1,0,6,-1,-8,-2
COc1ccc(CN(C)C[C@H]2Oc3ccc(NC(=O)C4CCCCC4)cc3C(=O)N([C@@H](C)CO)C[C@H]2C)cc1,0,25*,0,-1,-5
COc1ccc(NC(=O)N(C)C[C@@H]2Oc3ncc(-c4cccnc4)cc3C(=O)N([C@@H](C)CO)C[C@@H]2C)cc1,0,-2,0,-7,-12
O=C(O)c1cccc(-c2csc(C(O)c3ccc(F)c(F)c3)n2)c1 (stereo not given),0,41*,7,1,-14
O=C(CCl)Nc1ccc(S(=O)(=O)NC2=NCCCCC2)cc1,0,60*,1,-1,15
CC(=O)c1cccc(N=c2scc(-c3ccc(S(=O)(=O)N4CCOCC4)cc3)n2CCO)c1,0,1,-4,17,-27
Cc1ccc(Cl)cc1NC(=O)CCC(=O)O,0,-1,45*,-3,-9
Cc1ccc(NC(=O)c2ccc(S(=O)(=O)N3CC(C)CC(C)C3)cc2)cc1S(=O)(=O)N1CCOCC1 (stereo not given),0,46*,0,2,-12
COC(=O)C1=C(C)NC(C)=C(C(=O)OC)C1C(=O)OCC(=O)N1c2ccccc2CC1C (stereo not given),0,-4,48*,-1,-11
C[C@H](CO)N1C[C@H](C)[C@@H](CN(C)C(=O)CC2CC2)Oc2cc(C#CC3CC3)ccc2S1(=O)=O,0,-2,-2,-1,12
COc1ccc2c3c([nH]c2c1)[C@@H](CO)N(C(=O)c1cccc(F)c1)CC31CCN(C(=O)c2ccccc2)CC1,0,-10,-12,15,9
CS/C(=C/[N+](=O)[O-])Nc1cccc2c1C(C)CC2(C)C (stereo not given),44*,2,0,2,-7
CCC(=O)Nc1ccc2c(c1)C(=O)N(C)[C@H]1CC[C@H](CC(=O)NCc3ccccc3)O[C@H]1CO2,0,8,-1,1,2
Cc1ccccc1-n1c(=S)[nH]c2nc3c(cc2c1=O)COC(C)(C)C3,0,-6,.,7,4
COC(=O)c1cc(C(=O)c2c(C)cc3ccccn23)cc([N+](=O)[O-])c1,0,-2,0,23,-9
C[C@@H]1CN([C@H](C)CO)C(=O)Cc2cc(NC(=O)CCCCCC(=O)Nc3ccccc3N)ccc2O[C@@H]1CN(C)Cc1ccncc1,0,5,-5,13,-26
SMILES,FGF22 binding,DENV2 CPE rescue,ERAP1 HTS inh,MLL AF4-AF9 inh,RAD52 anneal inh
COc1ccc(O)c(C(=O)c2cc(C#N)c(=O)n(-c3ccc(Cl)cc3)c2)c1,0,-1,.,29*,-33
C[C@@H]1CCCCO[C@H](CN(C)S(=O)(=O)c2ccccc2)[C@H](C)CN([C@@H](C)CO)C(=O)c2cc(NC(=O)Nc3ccc(C(F)(F)F)cc3)ccc2O1,0,23*,3,1,-3
CCOc1ccc(NC(=O)CN(C)C(=O)c2ccccc2OCc2c(C)noc2C)cc1OCC,-1,25*,0,21,13
Cc1ccccc1-c1ccc([C@@H]2[C@@H](CO)N3C(=O)CN(C(=O)Cc4ccccn4)C[C@H]23)cc1,1,-6,0,-2,15
C[C@H]1CN([C@@H](C)CO)C(=O)c2cccc(NS(=O)(=O)c3ccccc3)c2O[C@@H]1CN(C)Cc1ccc(C(=O)O)cc1,0,31*,-2,-3,2
COc1cccc(-c2ccc3c(c2)O[C@@H](CN(C)Cc2cncnc2)[C@H](C)CN([C@H](C)CO)S3(=O)=O)c1,0,7,2,11,10
CC(C)NC(=O)N(C)C[C@@H]1Oc2c(NC(=O)C3CCCCC3)cccc2C(=O)N([C@@H](C)CO)C[C@H]1C,0,1,.,-4,6
CCC(=O)Nc1ccc2c(c1)C(=O)N(C)C[C@@H](OC)[C@H](C)CN(C(=O)c1ccccn1)[C@H](C)CO2,0,43*,2,?,-15
COc1ccc(NC(C)C(=O)Nc2cc(C(F)(F)F)ccc2N2CCOCC2)c(OC)c1 (stereo not given),0,-3,-1,26*,0
COc1ccc(/C=N/Nc2cc(C)nc3ccccc23)cc1,0,-29,4,17,91*
COc1ccc(NC(=O)Nc2cccc3c2O[C@H](CN(C)C(=O)NC2CCCCC2)[C@H](C)CN([C@@H](C)CO)C3=O)cc1,0,88*,0,3,-5
CC1(C(=O)Nc2ccccc2)Cc2ccccc2C(=O)O1 (stereo not given),0,6,2,-1,1
Cc1ccn2c(NC3CCCC3)c(-c3ccccn3)nc2c1,0,-3,-1,2,-1
